Experiments:
Assay in all cases: log2 ratio of Biotin-Ahx-Ub-VS probe labelling (fragment/DMSO); higher = less target engagement (more negative = stronger competition), active = hit call of the paper (q ≤ 0.05, log2 ratio ≤ -1)
Details in all cases: compound concentration: 200 uM; treatment time: 3 h
[1] = molecular target: USP9X (UniProt Q93008)
Method in brief: (§1)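 Fragment (200 µM) or vehicle was incubated for 3 h with triplicate HEK293T lysate samples of 495 µg, which were then treated with Biotin-Ahx-Ub-VS at 0.5 µM final for 1 h. Labelled DUBs were enriched on NeutrAvidin, digested with LysC and trypsin, and analysed by diaPASEF LC-MS/MS. Values are average log2 fragment/vehicle ratios from an unpaired t-test on global-median-normalised Spectronaut label-free quantities, using proteins with ≥2 unique peptides.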

[2] = molecular target: UniProt O00487
Method in brief: as §1

[3] = molecular target: UniProt O00507
Method in brief: as §1

[4] = molecular target: UniProt P51784
Method in brief: as §1

[5] = molecular target: T1, UniProt Q5T2D3
T1 sequence (whole entry): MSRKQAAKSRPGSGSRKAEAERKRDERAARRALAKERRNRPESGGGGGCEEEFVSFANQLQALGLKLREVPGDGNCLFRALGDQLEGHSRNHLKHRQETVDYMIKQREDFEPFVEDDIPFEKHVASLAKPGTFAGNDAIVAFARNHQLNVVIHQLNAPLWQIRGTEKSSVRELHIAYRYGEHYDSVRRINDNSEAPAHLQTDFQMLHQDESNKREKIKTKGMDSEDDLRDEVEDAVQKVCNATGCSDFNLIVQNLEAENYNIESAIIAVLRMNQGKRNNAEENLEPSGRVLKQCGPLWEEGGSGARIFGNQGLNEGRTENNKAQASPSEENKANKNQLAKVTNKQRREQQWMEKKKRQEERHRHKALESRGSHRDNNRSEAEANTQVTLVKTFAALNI
Method in brief: as §1

[6] = molecular target: T2, UniProt Q8TE49
T2 sequence (whole entry): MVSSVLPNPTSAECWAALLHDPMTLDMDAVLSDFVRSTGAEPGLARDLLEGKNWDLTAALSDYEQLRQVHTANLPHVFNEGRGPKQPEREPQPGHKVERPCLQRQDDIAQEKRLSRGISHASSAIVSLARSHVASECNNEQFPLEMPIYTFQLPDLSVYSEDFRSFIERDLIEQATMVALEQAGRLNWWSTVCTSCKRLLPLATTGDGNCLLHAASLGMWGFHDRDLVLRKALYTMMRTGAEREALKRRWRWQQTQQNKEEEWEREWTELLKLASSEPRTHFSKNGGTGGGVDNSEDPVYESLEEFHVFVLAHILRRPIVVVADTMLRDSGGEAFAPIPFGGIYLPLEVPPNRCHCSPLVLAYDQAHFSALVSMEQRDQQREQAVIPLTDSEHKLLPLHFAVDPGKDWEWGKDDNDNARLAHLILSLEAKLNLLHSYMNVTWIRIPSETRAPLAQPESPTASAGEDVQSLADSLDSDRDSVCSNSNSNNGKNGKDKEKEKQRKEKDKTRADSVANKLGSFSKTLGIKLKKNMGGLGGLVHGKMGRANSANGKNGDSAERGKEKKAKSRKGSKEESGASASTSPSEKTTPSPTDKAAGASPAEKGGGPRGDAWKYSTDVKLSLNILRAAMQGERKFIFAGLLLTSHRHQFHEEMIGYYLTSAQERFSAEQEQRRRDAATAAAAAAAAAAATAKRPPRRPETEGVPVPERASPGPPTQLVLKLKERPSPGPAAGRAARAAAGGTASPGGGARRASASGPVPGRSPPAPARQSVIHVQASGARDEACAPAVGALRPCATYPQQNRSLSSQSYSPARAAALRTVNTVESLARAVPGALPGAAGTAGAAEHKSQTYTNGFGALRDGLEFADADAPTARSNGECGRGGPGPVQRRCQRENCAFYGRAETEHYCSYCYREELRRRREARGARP
Method in brief: as §1

[7] = molecular target: T3, UniProt Q9P2H5
T3 sequence (whole entry): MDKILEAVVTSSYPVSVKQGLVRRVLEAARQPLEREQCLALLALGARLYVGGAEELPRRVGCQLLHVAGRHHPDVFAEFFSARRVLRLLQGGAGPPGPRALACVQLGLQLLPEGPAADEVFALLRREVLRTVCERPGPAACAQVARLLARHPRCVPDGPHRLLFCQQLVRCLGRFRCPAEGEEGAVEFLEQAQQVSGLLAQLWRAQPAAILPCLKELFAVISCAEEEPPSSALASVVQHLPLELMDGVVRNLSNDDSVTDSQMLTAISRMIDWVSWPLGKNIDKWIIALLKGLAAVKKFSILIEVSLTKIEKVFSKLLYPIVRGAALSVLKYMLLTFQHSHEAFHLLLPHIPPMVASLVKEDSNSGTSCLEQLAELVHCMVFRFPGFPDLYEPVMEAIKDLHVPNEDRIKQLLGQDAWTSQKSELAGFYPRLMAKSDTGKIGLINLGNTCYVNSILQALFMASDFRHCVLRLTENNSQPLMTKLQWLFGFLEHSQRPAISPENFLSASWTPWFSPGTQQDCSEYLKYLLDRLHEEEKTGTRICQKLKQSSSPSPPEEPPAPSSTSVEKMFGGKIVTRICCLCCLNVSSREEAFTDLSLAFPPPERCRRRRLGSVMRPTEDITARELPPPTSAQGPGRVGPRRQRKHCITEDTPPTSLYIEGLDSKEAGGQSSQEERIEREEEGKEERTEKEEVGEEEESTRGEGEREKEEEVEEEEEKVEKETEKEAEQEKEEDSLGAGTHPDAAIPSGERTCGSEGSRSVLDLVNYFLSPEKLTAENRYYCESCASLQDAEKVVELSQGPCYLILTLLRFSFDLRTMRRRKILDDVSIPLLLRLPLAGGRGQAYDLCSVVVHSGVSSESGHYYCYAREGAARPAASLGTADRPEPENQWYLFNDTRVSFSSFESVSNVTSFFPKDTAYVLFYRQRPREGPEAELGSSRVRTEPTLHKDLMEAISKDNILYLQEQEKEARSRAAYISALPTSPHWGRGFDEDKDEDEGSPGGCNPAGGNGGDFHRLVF
Method in brief: as §1

[8] = molecular target: T4, UniProt Q9UGI0
T4 sequence (whole entry): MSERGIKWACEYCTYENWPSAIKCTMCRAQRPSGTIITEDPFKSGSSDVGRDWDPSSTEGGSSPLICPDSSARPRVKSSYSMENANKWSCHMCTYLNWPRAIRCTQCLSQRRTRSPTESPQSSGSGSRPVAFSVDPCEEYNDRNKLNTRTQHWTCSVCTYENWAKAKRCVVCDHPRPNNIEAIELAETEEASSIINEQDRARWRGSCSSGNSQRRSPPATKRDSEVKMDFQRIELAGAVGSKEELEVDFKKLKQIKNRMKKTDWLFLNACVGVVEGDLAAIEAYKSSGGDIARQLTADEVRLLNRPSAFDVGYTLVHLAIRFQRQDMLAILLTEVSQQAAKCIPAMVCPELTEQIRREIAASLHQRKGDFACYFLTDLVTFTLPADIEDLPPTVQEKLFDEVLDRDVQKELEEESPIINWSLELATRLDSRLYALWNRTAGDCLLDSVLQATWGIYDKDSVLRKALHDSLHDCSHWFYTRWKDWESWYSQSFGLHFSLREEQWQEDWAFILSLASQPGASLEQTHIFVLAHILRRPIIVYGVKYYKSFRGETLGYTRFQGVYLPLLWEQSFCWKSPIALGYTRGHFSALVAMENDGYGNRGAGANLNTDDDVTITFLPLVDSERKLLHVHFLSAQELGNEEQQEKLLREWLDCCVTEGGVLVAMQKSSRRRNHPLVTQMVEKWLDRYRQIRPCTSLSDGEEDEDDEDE
Method in brief: as §1

[9] = molecular target: T5, YOD1 (UniProt Q5VVQ6)
T5 sequence (whole entry): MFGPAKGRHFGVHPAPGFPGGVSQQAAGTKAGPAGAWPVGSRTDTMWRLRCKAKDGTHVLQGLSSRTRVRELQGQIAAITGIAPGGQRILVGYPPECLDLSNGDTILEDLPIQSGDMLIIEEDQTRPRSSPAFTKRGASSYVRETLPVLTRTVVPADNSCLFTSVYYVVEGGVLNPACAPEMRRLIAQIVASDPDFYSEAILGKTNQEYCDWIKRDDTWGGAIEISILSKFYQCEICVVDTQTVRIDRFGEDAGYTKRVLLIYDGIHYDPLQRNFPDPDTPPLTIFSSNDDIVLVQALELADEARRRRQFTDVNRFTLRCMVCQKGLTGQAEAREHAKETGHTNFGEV
Method in brief: as §1

Measured: log2 ratio of Biotin-Ahx-Ub-VS probe labelling

Sequence of UniProt P51784 (P51784 whole entry): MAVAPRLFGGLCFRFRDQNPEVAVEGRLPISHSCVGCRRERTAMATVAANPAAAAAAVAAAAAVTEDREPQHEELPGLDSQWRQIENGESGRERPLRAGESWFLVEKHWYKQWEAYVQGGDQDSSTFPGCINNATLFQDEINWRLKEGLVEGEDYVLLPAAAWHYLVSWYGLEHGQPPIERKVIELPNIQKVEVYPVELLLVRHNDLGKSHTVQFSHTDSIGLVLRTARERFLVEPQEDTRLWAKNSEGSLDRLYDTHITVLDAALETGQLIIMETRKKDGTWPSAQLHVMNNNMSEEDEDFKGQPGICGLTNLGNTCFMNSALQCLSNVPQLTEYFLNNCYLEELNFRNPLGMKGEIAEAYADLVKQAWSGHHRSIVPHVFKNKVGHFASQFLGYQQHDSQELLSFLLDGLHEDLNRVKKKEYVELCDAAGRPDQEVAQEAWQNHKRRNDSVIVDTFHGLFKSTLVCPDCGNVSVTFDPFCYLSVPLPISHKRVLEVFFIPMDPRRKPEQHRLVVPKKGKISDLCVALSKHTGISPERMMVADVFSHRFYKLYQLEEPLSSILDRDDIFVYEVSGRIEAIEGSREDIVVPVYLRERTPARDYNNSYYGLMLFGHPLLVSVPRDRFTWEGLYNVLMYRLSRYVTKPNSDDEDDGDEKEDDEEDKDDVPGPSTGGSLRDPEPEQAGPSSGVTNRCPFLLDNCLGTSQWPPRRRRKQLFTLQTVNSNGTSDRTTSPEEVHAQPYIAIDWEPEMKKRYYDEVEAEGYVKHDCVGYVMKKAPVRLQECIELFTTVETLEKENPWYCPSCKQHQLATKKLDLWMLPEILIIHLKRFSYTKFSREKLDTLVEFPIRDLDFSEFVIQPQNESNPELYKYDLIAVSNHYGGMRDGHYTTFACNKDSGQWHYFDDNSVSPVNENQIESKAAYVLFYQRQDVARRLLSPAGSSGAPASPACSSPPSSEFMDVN
Sequence of USP9X (Q93008 whole entry, the tested form may be a part): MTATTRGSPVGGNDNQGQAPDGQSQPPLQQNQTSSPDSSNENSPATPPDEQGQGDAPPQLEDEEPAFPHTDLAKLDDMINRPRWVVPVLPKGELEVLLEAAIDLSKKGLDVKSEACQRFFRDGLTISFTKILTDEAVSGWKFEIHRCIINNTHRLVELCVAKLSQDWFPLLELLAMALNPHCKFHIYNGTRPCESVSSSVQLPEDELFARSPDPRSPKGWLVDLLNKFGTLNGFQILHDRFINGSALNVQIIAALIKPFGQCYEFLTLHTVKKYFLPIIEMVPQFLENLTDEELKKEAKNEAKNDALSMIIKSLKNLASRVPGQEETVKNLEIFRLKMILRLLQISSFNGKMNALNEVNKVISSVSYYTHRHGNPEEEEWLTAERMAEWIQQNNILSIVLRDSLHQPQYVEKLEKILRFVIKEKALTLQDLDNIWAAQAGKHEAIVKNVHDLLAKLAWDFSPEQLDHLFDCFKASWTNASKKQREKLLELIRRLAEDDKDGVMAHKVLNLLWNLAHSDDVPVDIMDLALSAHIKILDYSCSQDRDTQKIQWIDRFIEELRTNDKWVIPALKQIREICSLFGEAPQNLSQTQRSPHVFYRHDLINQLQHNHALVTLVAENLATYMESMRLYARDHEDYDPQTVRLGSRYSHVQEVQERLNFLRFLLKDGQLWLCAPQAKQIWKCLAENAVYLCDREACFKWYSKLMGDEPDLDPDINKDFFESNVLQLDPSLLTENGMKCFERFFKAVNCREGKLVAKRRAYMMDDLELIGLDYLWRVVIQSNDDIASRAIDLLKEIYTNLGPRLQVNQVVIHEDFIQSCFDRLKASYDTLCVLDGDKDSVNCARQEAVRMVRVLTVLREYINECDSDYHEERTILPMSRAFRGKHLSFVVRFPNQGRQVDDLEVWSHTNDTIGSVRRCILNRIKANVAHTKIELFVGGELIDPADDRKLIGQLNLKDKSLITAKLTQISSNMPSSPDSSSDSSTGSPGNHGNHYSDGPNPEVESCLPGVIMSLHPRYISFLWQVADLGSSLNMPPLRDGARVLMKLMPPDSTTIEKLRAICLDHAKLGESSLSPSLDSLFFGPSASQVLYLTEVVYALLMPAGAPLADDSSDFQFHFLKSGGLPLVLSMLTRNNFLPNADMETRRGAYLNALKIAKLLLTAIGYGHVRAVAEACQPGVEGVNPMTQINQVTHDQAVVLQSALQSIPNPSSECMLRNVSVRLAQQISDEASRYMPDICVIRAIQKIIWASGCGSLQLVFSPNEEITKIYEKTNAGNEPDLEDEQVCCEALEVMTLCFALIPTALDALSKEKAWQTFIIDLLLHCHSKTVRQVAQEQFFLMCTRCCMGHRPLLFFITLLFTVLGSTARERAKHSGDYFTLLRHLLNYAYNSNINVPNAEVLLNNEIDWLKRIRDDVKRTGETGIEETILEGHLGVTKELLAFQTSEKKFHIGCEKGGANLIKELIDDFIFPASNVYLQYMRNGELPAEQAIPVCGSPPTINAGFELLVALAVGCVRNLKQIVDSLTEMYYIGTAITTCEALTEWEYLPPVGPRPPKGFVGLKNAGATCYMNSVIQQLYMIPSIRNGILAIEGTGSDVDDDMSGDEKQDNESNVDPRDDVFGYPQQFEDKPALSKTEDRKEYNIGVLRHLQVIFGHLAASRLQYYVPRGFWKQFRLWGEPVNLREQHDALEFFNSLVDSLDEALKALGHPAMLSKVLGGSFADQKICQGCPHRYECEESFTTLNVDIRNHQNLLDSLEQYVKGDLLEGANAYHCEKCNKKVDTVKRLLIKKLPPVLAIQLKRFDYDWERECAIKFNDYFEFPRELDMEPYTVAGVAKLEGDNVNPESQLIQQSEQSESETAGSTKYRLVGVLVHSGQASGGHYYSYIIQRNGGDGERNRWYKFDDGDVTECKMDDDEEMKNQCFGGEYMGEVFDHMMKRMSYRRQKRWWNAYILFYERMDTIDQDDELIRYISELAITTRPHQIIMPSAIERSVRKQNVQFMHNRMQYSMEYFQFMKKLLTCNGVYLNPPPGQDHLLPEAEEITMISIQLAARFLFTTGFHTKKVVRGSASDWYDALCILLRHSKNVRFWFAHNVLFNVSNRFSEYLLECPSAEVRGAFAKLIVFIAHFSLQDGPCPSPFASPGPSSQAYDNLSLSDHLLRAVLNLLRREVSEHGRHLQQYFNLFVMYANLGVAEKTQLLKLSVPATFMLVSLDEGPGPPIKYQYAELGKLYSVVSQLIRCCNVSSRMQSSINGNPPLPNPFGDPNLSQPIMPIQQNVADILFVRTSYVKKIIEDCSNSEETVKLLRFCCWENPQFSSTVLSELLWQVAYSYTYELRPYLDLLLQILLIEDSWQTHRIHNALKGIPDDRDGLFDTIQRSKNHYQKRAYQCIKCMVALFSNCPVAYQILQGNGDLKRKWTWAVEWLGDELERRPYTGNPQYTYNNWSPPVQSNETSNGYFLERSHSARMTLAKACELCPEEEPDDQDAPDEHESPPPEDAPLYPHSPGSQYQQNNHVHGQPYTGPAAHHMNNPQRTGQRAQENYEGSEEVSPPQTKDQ
Sequence of UniProt O00487 (O00487 whole entry): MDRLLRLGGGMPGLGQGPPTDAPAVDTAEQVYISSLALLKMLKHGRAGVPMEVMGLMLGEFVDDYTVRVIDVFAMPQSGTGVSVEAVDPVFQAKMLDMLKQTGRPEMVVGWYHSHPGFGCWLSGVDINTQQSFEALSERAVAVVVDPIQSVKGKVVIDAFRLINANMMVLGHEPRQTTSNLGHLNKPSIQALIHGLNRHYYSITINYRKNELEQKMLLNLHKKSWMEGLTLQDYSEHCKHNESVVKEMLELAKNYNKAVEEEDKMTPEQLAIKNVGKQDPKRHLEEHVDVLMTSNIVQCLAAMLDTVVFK

O=C(CCl)NCCC1COCCO1 (centres undefined)
inactive: [1] -0.131 | [2] -0.1 | [3] -0.31 | [4] 0.182 | [5] -0.163 | [6] -0.547 | [7] -0.0395 | [8] -0.194 | [9] -0.308
